Screening results from PubChem.
VACV Venus inh – vaccinia inhibition (Venus reporter); Vaccinia virus Venus reporter expression, fluorescence; Potency, µM (titrated, usually from 36.5 µM), for the others: top-dose activity change, negative = inhibition, usual class: inhibitors; 0.46% of 330,000 active; AID 720580; calls by dose curve; tested in A549 cells; further: nearly all actives have a fitted effect of over 30% in size
VACV mCherry inh – inhibitors of vaccinia virus infection (mCherry reporter signal) | Potency, µM (highest dose often 36.5 µM), for the others: at the top dose activity change, negative = inhibition, most hits filed as inhibitors | Vaccinia virus mCherry reporter infection, fluorescence | AID 720579 | 0.63% of 310,000 active; calls by dose curve; tested in A549 cells; further: nearly all actives have a fitted effect of over 35% in size
AmpC inh no detg – AmpC beta-lactamase inhibition without detergent; Potency, µM (series often up to 57.1 µM), for inactives: top-dose activity change, negative = inhibition, hits mostly inhibitors; 0.52% of 330,000 active; AID 485341; AmpC nitrocefin hydrolysis, absorbance 480 nm, 0.0001% Triton; P00811;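 further: plate controls were no compound for no effect and no enzyme for full effect; nearly all actives have a fitted effect of over 20% in size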
Target sequence (P00811 whole entry, looked up): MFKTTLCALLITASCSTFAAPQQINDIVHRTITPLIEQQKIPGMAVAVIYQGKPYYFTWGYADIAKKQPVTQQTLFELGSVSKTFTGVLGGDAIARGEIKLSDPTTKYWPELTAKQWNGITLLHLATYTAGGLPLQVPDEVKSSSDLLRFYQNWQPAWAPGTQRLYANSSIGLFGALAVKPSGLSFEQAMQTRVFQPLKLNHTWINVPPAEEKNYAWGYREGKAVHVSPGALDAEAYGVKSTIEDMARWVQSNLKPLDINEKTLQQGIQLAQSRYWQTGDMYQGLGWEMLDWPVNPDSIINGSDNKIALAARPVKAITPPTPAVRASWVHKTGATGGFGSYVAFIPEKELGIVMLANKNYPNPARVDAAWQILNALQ
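20 mM phosphate pH 7.0 + 0.01% (detergent screen) or 0.0001% Triton X-100; 5.3 nM AmpC reagent; cpd preinc 15 min RT; nitrocefin (800 uM stock) to start; A480 q20 s × 4 min; Activity was normalised to no-enzyme and no-compound control wells.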
AmpC inh detg – blocks E. coli AmpC beta-lactamase in detergent assay; P00811; AmpC hydrolysis of nitrocefin, absorbance 480 nm, 0.01% Triton; Potency, µM (doses to about 114 µM), for inactives: at the highest dose activity change, negative = inhibition, actives largely listed as inhibitors; 0.041% of 370,000 active; AID 485294;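 further: 0% = no-compound wells and -100% = no-enzyme wells; nearly all actives have a fitted effect of over 25% in size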
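AmpC (5.3 nM in the dispensed reagent) in 20 mM phosphate pH 7.0 with 0.01% (detergent screen) or 0.0001% Triton X-100 was preincubated with compounds for 15 min at room temperature. Nitrocefin was then added from an 800 uM solution, and hydrolysis was followed at 480 nm.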
Starred values were filed as active, the others as inactive. Only some compounds are listed: those with a hit (about 1.1% of all), similar ones and a draw of the others. Unless noted, the call rests on the fitted dose curve; in most records, active means well fitted curve in the direction sought with a large enough effect; inconclusive means small, poorly fitted or top-dose-only effect, or another doubt; inactive means no such curve, though single readings can be large; an effect the other way counts as inactive or inconclusive. Unless noted, on the % scale 0 is the no-effect control and ±100 the full control effect; potency means the concentration at half of the fitted maximal effect.

Screening CCOc1cccc(C2C=C(c3ccc4c(c3)OCO4)NC(c3ccccc3Cl)N2)c1O (stereo unspecified) returned VACV Venus inh -7% and VACV mCherry inh -1%.
For COc1cccc(/C=N/NC(=O)C(=O)Nc2ccccc2OC(F)(F)C(F)F)c1O the results were VACV Venus inh inconclusive, VACV mCherry inh 10µM*, AmpC inh no detg -27% and AmpC inh detg -12%.
Screening O=C(Cn1ccc2cc(S(=O)(=O)N3CCCCC3)ccc21)NCc1ccccc1F returned VACV Venus inh -11%, VACV mCherry inh inconclusive, AmpC inh no detg 20µM* and AmpC inh detg -3%.
COc1ccc(C(=O)NCc2nc(-c3cccc(NC(=O)c4ccc(C)s4)c3)oc2C)cc1 was read as VACV Venus inh 0% and VACV mCherry inh -11%.
`COc1ccc(OC)c(CN2CCOc3ccc(C(O)c4cccnc4)cc3C2)c1` (stereo unspecified) gave VACV Venus inh -13% and VACV mCherry inh -22%.
Screening O=C(O)c1cc(O)c2c(c1)[C@H]([C@H]1c3cc(C(=O)O)cc(O)c3C(=O)c3c(O[C@@H]4O[C@H](CO)[C@@H](O)[C@H](O)[C@H]4O)cccc31)c1cccc(O[C@@H]3O[C@H](CO)[C@@H](O)[C@H](O)[C@H]3O)c1C2=O returned VACV Venus inh 3% and VACV mCherry inh -10%.
For COc1cc(OC)c2cc(C(=O)N/N=C/c3ccccc3O)[nH]c2c1 the results were VACV Venus inh inconclusive, VACV mCherry inh 1.1µM*, AmpC inh no detg -34% and AmpC inh detg -2%.
Cc1ccc(C(=O)C[n+]2cccc3cccc(O)c32)cc1 was read as VACV Venus inh 3% and VACV mCherry inh -1%.
For CC(C)NC(=O)CS(=O)(=O)c1ccccc1 the results were VACV Venus inh -6%, VACV mCherry inh inactive, AmpC inh no detg -5% and AmpC inh detg -18%.
`COc1ccc(C(=O)NCCc2nnc3n2CCN(CC2CC=CCC2)CC3)cc1` (stereo unspecified) gave VACV Venus inh -8% and VACV mCherry inh -22%.
Screening CCCCCCNc1ccc(/C=C/c2ccnc3ccccc23)cc1 returned VACV Venus inh -10% and VACV mCherry inh -23%.
Screening CS(=O)(=O)Nc1ccc(C2=NN(C(=O)C3CCCCC3)C(c3cccs3)C2)cc1 (stereo unspecified) returned VACV Venus inh inconclusive, VACV mCherry inh -21%, AmpC inh no detg 7.1µM* and AmpC inh detg -15%.
For CC(C)(C)NCC(=Cc1ccccc1)C(=O)c1ccccc1 the results were VACV Venus inh inconclusive and VACV mCherry inh 10µM*.
`Cc1cccc(CNC(=O)c2cnn(-c3ncc(C)c(-c4cccs4)n3)c2C2CC2)n1` gave VACV Venus inh 5% and VACV mCherry inh -14%.
`Cc1ncc2c(c1CNS(=O)(=O)N(C)C)CCN(C(=O)/C=C/c1ccccc1F)C2` gave VACV Venus inh -9% and VACV mCherry inh -19%.
`CCOc1cc(/C=C/C(=O)c2ccc(OC)c(CN3CCOCC3)c2)cc(Br)c1O` gave VACV Venus inh 184%, VACV mCherry inh 11µM*, AmpC inh no detg 54% and AmpC inh detg -13%.
For COc1ccc2cc3c(N)c(C(=O)NCc4ccco4)sc3nc2c1 the results were AmpC inh no detg 0.32µM* and AmpC inh detg 0%.
COc1ccc(CN(Cc2ccccc2)C(=O)c2ccno2)cc1COc1ccc(NC(C)=O)cc1 was read as VACV Venus inh -8% and VACV mCherry inh inactive.
Screening Cc1ccc(S(=O)(=O)Nc2nc3ccccc3s2)cc1 returned AmpC inh no detg -18% and AmpC inh detg inconclusive.
For C[C@H](NC(=O)OC(C)(C)C)c1nnc(SCc2c(F)cccc2Cl)o1 the results were VACV Venus inh 3%, VACV mCherry inh -4% and AmpC inh detg 6%.
For COC(=O)c1ccc(-c2csc(NC(=O)c3ccc(S(=O)(=O)N4CCc5ccccc5C4)cc3)n2)cc1 the results were VACV Venus inh -6%, VACV mCherry inh inactive, AmpC inh no detg -32% and AmpC inh detg 3%.
`CCCNC(=O)c1nnsc1S(=O)(=O)c1ccc(Cl)cc1` gave VACV Venus inh 13µM*, VACV mCherry inh inconclusive, AmpC inh no detg -35% and AmpC inh detg -9%.
For CCN1CCC(O)(/C=C/c2ccc(C(C)C)cc2)C(C(=O)/C=C/c2ccc(C(C)C)cc2)C1 (stereo unspecified) the results were VACV Venus inh inconclusive and VACV mCherry inh 11µM*.
`Cc1ccc(CSc2nc3ccncc3n2CC(=O)Nc2cc(C)cc(C)c2)cc1` gave VACV Venus inh -17%, VACV mCherry inh 10%, AmpC inh no detg 7.1µM* and AmpC inh detg -7%.
For CCOc1ccccc1Nc1nnc(SCC(=O)Nc2ccc3[nH]c(=O)[nH]c3c2)s1 the results were VACV Venus inh 30%, VACV mCherry inh inactive, AmpC inh no detg 18µM* and AmpC inh detg -3%.
